Structures are written as SMILES. Compounds without any hit were thinned out: in the full panel of roughly 83,000, 20% have a hit.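 Growth was measured after 48 h exposure to one concentration of compound in 96-well plates. Values under 10 count as active.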 Values without a mark were called inactive. The source made the active and inactive calls.

The text below walks through data of PubChem BioAssay (NCI).

Test systems include DU-145 prostate; K-562 leukemia; MALME-3M melanoma; MDA-MB-231 breast; RXF 393 renal; SF-268 CNS; SF-295 CNS; SF-539 CNS; UACC-257 melanoma; M14 melanoma; HCT-15 colon; HT29 colon; SNB-75 CNS; SNB-19 CNS; PC-3 prostate; SK-MEL-5 melanoma; UACC-62 melanoma; LOX IMVI melanoma; SK-MEL-28 melanoma; U251 CNS.
Assay in all cases: NCI-60 one-dose screen, 48 h (100 = growth as untreated, 0 = no growth, -100 = all killed)
What all share (details): 10 µM unless noted

Regarding `Cc1cc(NS(=O)(=O)c2ccc(NC(=O)COc3ccc(-c4cc5ccccc5[nH]4)cc3)cc2)no1`, the growth in the assay with DU-145 prostate is 18.5%; in the assay on K-562 leukemia it was 6.89% (active); in the assay on MALME-3M melanoma, 47.6%; with MDA-MB-231 breast, 18.9%; with RXF 393 renal, -24.6% (active); in the assay on SF-268 CNS it was 27.3%. For the same compound, the growth in the assay with SF-295 CNS was 8.98% (active); in the assay on SF-539 CNS it was 6.2% (active); in the assay on UACC-257 melanoma, 56.9%; in the assay on M14 melanoma, -15.4% (active); in the assay on HCT-15 colon, 24.7%; in the assay on HT29 colon, 12.3%. In addition, the growth in the assay with SNB-75 CNS was -12.2% (active); in the assay on SNB-19 CNS it was 29.6%; in the assay on PC-3 prostate, 13.3%; in the assay on SK-MEL-5 melanoma it was 12.4%; in the assay with UACC-62 melanoma it was 31.4%; in the assay with LOX IMVI melanoma it was 4.54% (active). In addition, the growth with SK-MEL-28 melanoma was 18.9%.
In the case of `Cn1cc(C(=O)NCCC(=N)N)cc1NC(=O)CN=C(N)N`, the growth with DU-145 prostate was 104%; in the assay with K-562 leukemia, 134%; in the assay on MALME-3M melanoma it was 106%; in the assay with MDA-MB-231 breast, 94.1%; with RXF 393 renal it was 114%; in the assay on SF-268 CNS it was 112%. Moreover, the growth in the assay with SF-295 CNS is 110%; with SF-539 CNS, 104%; in the assay with UACC-257 melanoma it was 99.9%; with M14 melanoma, 94.2%; with HCT-15 colon, 111%; with HT29 colon, 107%. Moreover, the growth is 101% in the assay with SNB-19 CNS; 98% with U251 CNS; 92.5% in the assay with PC-3 prostate; 101% in the assay with SK-MEL-5 melanoma; 98% in the assay with UACC-62 melanoma; 97.5% in the assay on LOX IMVI melanoma. For the same compound, the growth with SK-MEL-28 melanoma is 92.6%.
As for `Nc1nc(-c2ccnc(Cl)c2)nn1-c1nc2ccccc2s1`, the growth was 115% with DU-145 prostate; 112% in the assay with K-562 leukemia; 97.3% with MALME-3M melanoma; 89.5% in the assay with MDA-MB-231 breast; 108% in the assay on RXF 393 renal; 100% in the assay with SF-268 CNS. Also, the growth was 101% with SF-295 CNS; 98.5% in the assay with SF-539 CNS; 113% in the assay on UACC-257 melanoma; 101% in the assay with M14 melanoma; 101% in the assay with HCT-15 colon; 112% with HT29 colon. Besides, the growth in the assay with SNB-75 CNS was 103%; in the assay on SNB-19 CNS, 98.9%; with PC-3 prostate, 102%; in the assay on SK-MEL-5 melanoma, 106%; in the assay on UACC-62 melanoma, 97%; with LOX IMVI melanoma, 102%. For the same compound, the growth with SK-MEL-28 melanoma was 104%.
For `O=C1/C(=C/c2ccc(F)cc2)CN(Cc2cn(CCNc3ccnc4cc(Cl)ccc34)nn2)C/C1=C\c1ccc(F)cc1`, the growth was 5.98% (active) in the assay with DU-145 prostate; 5.23% (active) in the assay with K-562 leukemia; -80.6% (active) with MALME-3M melanoma; -39.7% (active) with MDA-MB-231 breast; -97.2% (active) in the assay on RXF 393 renal; -80.2% (active) in the assay on SF-268 CNS. The growth is -55.5% (active) in the assay on SF-295 CNS; -78.5% (active) with SF-539 CNS; -72.5% (active) with UACC-257 melanoma; -49.7% (active) with M14 melanoma; -60.5% (active) in the assay with HCT-15 colon; -79.2% (active) in the assay on HT29 colon. The growth in the assay on SNB-75 CNS was 50%; in the assay with SNB-19 CNS, -74.4% (active); in the assay on SK-MEL-5 melanoma, -100% (active); in the assay on LOX IMVI melanoma it was -93.8% (active); in the assay on SK-MEL-28 melanoma it was -79.7% (active).
In the case of `CC(C)(C)CC(C)(C)N(CSc1ccc(Cl)cc1)CSc1ccc(Cl)cc1`, the growth in the assay on DU-145 prostate is 73.8%; with K-562 leukemia, 34.8%; in the assay on MALME-3M melanoma it was 82.1%; with MDA-MB-231 breast, 0.954% (active); in the assay on RXF 393 renal, 66.2%; with SF-268 CNS it was 31.5%. Moreover, the growth was 27.2% in the assay on SF-295 CNS; 6.24% (active) in the assay with SF-539 CNS; 63% with UACC-257 melanoma; 48.3% in the assay with M14 melanoma; 53.3% in the assay on HCT-15 colon; 57.7% in the assay on HT29 colon. In addition, the growth in the assay on SNB-75 CNS was 49.6%; with SNB-19 CNS it was 67.5%; in the assay with PC-3 prostate, 2.25% (active); in the assay with UACC-62 melanoma it was 57.9%; in the assay with LOX IMVI melanoma, -34.6% (active); with SK-MEL-28 melanoma it was 76.7%.
In the case of `COC(=O)[C@H]1CCCN1C(=O)[C@H]1CCCN1C(=O)[C@@H](Cc1c[nH]c2ccccc12)NC(=S)Nc1cc(C(F)(F)F)cc(C(F)(F)F)c1`, the growth in the assay with DU-145 prostate was 51.7%; in the assay with K-562 leukemia, 34.2%; in the assay with MALME-3M melanoma, 47.4%; in the assay on MDA-MB-231 breast, 44.5%; in the assay on RXF 393 renal, 56.3%; in the assay with SF-268 CNS it was 36.1%. The growth with SF-295 CNS is -50.5% (active); in the assay with SF-539 CNS, 74.4%; in the assay on UACC-257 melanoma, 75.4%; with M14 melanoma, 44.4%; in the assay with HCT-15 colon it was 55.5%; with HT29 colon, 39%. Further, the growth is 40.3% with SNB-75 CNS; 36.8% in the assay on SNB-19 CNS; 34% in the assay on PC-3 prostate; 58.7% in the assay on UACC-62 melanoma; 44.2% with LOX IMVI melanoma; 53% in the assay with SK-MEL-28 melanoma.
As to `Cc1nc2cc(Nc3nc(N4CCOCC4)nc(N4CCN(C)CC4)n3)ccc2n1Cc1ccccc1`, the growth in the assay with DU-145 prostate is 114%; in the assay on K-562 leukemia, 90.3%; with MALME-3M melanoma it was 106%; in the assay on MDA-MB-231 breast, 100%; in the assay on RXF 393 renal, 101%; in the assay on SF-268 CNS, 96.2%. The growth in the assay on SF-295 CNS is 95.2%; in the assay on SF-539 CNS, 91.3%; with UACC-257 melanoma it was 99.2%; with M14 melanoma, 110%; with HCT-15 colon, 96%; with HT29 colon, 109%. The growth is 71.2% in the assay with SNB-75 CNS; 106% in the assay on SNB-19 CNS; 96.7% with PC-3 prostate; 102% in the assay with UACC-62 melanoma; 97.2% in the assay with LOX IMVI melanoma; 106% with SK-MEL-28 melanoma.
